# Data from ChEMBL document CHEMBL3988442, “University of Dundee, Small-Polar-MMV Screening Library” (2021).
# The whole screen tested about 66,000 compounds, of which about 960 (1.5%) showed an effect of 50% or more. Only a selection was taken, and strong results are over-represented in it overall.
# System: Trypanosoma brucei
# Experiment: Trypanosoma brucei 72 hour study
# Assay type: functional, organism-based
# Parameters: scale not given: in the data most compounds retested in dose-response had high values
smiles,measurement,setting,value
COc1ncccc1CNC(=O)NCc1ccco1,Percent Effect,10 µM,-3.742%
same,Percent Effect,"30.3 µM, […]",11.99%
Cc1ccc(CN2CC[C@H]3[C@H](CC(Cn4cccn4)N3C)C2)s1.O=C(O)C(F)(F)F.O=C(O)C(F)(F)F.O=C(O)C(F)(F)F (some centres not stated),Percent Effect,"30.3 µM, […]",2.612%
O=C(CC1CC1)N1CC[C@@H]2[C@H](CC1)N(Cc1cccnc1)CCS2(=O)=O.O=C(O)C(F)(F)F.O=C(O)C(F)(F)F,Percent Effect,"30.3 µM, […]",-63.96%
Cc1cccc(OC2CCN(c3nccnc3C#N)CC2)n1,Percent Effect,"30.3 µM, […]",-52.89%
Cc1cccc(OC2CCN(c3ccc(C#N)cn3)CC2)n1,Percent Effect,"30.3 µM, […]",86.54%
Cc1cccc(OC2CCN(c3ncc(C#N)cc3Cl)CC2)n1,Percent Effect,"30.3 µM, […]",2.665%
CCn1cc(NS(=O)(=O)c2ccc(Br)s2)c(C(N)=O)n1,Percent Effect,"30 µM, 30.03 µM",-24.98%
O=C(Nc1cnccn1)[C@H]1CC[C@@H]2[C@@H](CCN2Cc2ccoc2)O1.O=C(O)C(F)(F)F,Percent Effect,"30.3 µM, […]",-117.8%
COc1cc(F)ccc1N(C)Cc1ccccn1,Percent Effect,"30 µM, 30.03 µM",73.53%
COc1cc(F)ccc1N(C)Cc1cccnc1,Percent Effect,"30 µM, 30.03 µM",-106.7%
COc1cc(F)ccc1N(C)Cc1ccncc1,Percent Effect,"30 µM, 30.03 µM",-66.27%
Cc1c(-c2cccs2)nn2c(O)c3c(nc12)CN(C(=O)C1CC1)C3,Percent Effect,"30.3 µM, […]",9.41%
Cc1ccc(N2CCN(C(=O)CCc3n[nH]c(C)c3C)CC2=O)cc1,Percent Effect,"30 µM, 30.03 µM",-42.04%
CS(=O)(=O)N1C[C@@H]2CC[C@H](C1)N(Cc1ccsc1)C2,Percent Effect,"30 µM, 30.03 µM",-69.04%
CC(=O)c1cc(CN2C[C@H]3CC[C@@H]2CN(S(=O)(=O)N(C)C)C3)cs1,Percent Effect,"30 µM, 30.03 µM",79.15%
CN(C)S(=O)(=O)N1C[C@@H]2CC[C@H](C1)N(Cc1ccc(F)c(F)c1)C2,Percent Effect,"30 µM, 30.03 µM",-42.84%
CN(C)S(=O)(=O)N1C[C@@H]2CC[C@H](C1)N(Cc1ccc3nsnc3c1)C2,Percent Effect,"30 µM, 30.03 µM",2.112%
CC(=O)c1cc(CN2C[C@H]3CC[C@@H]2CN(S(C)(=O)=O)C3)cs1,Percent Effect,"30 µM, 30.03 µM",91.04%
CS(=O)(=O)N1C[C@@H]2CC[C@H](C1)N(Cc1ccc3nsnc3c1)C2,Percent Effect,"30 µM, 30.03 µM",-23.46%
CC(C)(C)C(CCO)NC(=O)Nc1ccncc1 (configuration not stated),Percent Effect,"30.3 µM, […]",-3.299%
COCCCNC(=O)CCn1ncc2c(Cl)cccc21,Percent Effect,"30.3 µM, […]",-21.64%
CCOCCCNC(=O)CCCC(=O)n1nc(C)c2ccccc21,Percent Effect,"30 µM, 30.03 µM",-9.537%
COCCCNC(=O)CCn1nc(C)c2ccccc21,Percent Effect,"30 µM, 30.03 µM",61.88%
Nc1ccc(C(=O)N2CCCC(C(=O)CCc3ccccc3)C2)cn1 (configuration not stated),Percent Effect,"30 µM, 30.03 µM",42.45%
Cn1cc(N2CC3(CCN(Cc4ccoc4)CC3)OCC2=O)cn1.O=C(O)C(F)(F)F,Percent Effect,"30 µM, 30.03 µM",-14.91%
CCOC(=O)c1n[nH]cc1-c1cncn1CCn1nc(C)c(C)c1C.Cl,Percent Effect,"30.3 µM, […]",-11.29%
Cc1ncsc1C(=O)NC1CCN(CC(=O)NCc2ccccc2)CC1,Percent Effect,"30 µM, 30.03 µM",57.29%
Cc1ncsc1C(=O)NC1CCN(CC(N)=O)CC1,Percent Effect,"30.3 µM, […]",10.5%
Cc1ncsc1C(=O)NC1CCN(CC(=O)N(C)c2ccccc2)CC1,Percent Effect,"30 µM, 30.03 µM",32.24%
CC1CCCCN1C(=O)c1coc(COc2cccc3cnccc23)n1 (configuration not stated),Percent Effect,"30.3 µM, […]",103.3%
O=C(c1coc(COc2cccc3cnccc23)n1)N1CCSCC1,Percent Effect,"30.3 µM, […]",-189.8%
O=C(c1coc(COc2cccc3cnccc23)n1)N1CCCCCC1,Percent Effect,"30.3 µM, […]",-73.19%
Cc1noc(Cl)c1CCC(=O)N1CCN(c2ncccn2)CC1,Percent Effect,"30 µM, 30.03 µM",-22.8%
Cc1cccc(N2CCN(C(=O)CCc3c(C)noc3Cl)CC2)c1,Percent Effect,"30.3 µM, […]",55.23%
Cc1noc(Cl)c1CCC(=O)N1CCN(c2ccccc2)CC1,Percent Effect,"30.3 µM, […]",16.11%
CN(CCC(O)c1ccccc1)Cc1nc(-c2ccccc2)no1 (configuration not stated),Percent Effect,"30.3 µM, […]",-13.82%
same,Percent Effect,"10 mM, 10 mM as filed; unlikely as a test dose",-49.39%
CC(C)CN1CCC2(C1)CN(S(=O)(=O)c1cn(C)cn1)C2.O=C(O)C(F)(F)F.O=C(O)C(F)(F)F,Percent Effect,"30.3 µM, […]",-13.21%
Cc1ccccc1CN1CCC(c2nn(CCN)c3nccnc23)C1 (configuration not stated),Percent Effect,"30.3 µM, […]",24.84%
COc1ccccc1CN1CCC(c2nn(CCN)c3nccnc23)C1 (configuration not stated),Percent Effect,"30.3 µM, […]",99.59%
NCCn1nc(C2CCN(Cc3ccccc3Cl)C2)c2nccnc21 (configuration not stated),Percent Effect,"30.3 µM, […]",22.22%
COCC(=O)N1C[C@@H]2CCCO[C@@H]2[C@H](N(C)Cc2ccco2)C1.O=C(O)C(F)(F)F,Percent Effect,"30 µM, 30.03 µM",-11.7%
O=C(O)C(F)(F)F.O=C1N(Cc2cccc(F)c2)CCC12CCN(c1ccccn1)CC2,Percent Effect,"30.3 µM, […]",-2.034%
CNCC[C@H]1CC(C)(C)Oc2ccc(OC)cc21,Percent Effect,"30.3 µM, […]",-16.4%
COc1ccc2c(c1)[C@@H](CCNC(C)=O)CC(C)(C)O2,Percent Effect,"30.3 µM, […]",-14.03%
CNCC[C@H]1CC(C)(C)Oc2ccc(OCC3CC3)cc21,Percent Effect,"30.3 µM, […]",86.36%
CN(C)c1nc2c(c(N3CCC4(CC3)CNC(=O)C4)n1)CCCC2,Percent Effect,"30 µM, 30.03 µM",23.78%
Cc1nc(N(C)C)nc(N2CCC3(CC2)CNC(=O)O3)c1C,Percent Effect,"30 µM, 30.03 µM",-29.71%
CN(C)c1nc2c(c(N3CCCC4(CC3)CNC(=O)O4)n1)CCCC2 (configuration not stated),Percent Effect,"30 µM, 30.03 µM",52.4%
CN(C)S(=O)(=O)N1C[C@@H](OCc2cccnc2)[C@H]2OCCC[C@H]21.O=C(O)C(F)(F)F,Percent Effect,"30 µM, 30.03 µM",-11.52%
CN(Cc1cccc(OC(F)F)c1)Cc1nc2c(cnn2C)c(=O)[nH]1,Percent Effect,"30.3 µM, […]",-25.39%
CN(CCS(=O)(=O)c1cc(Cl)ccc1Cl)CC(=O)Nc1cccc(F)c1,Percent Effect,"30 µM, 30.03 µM",-17.26%
CN(CCS(=O)(=O)c1cc(Cl)ccc1Cl)CC(=O)Nc1ccc(F)cc1,Percent Effect,"30 µM, 30.03 µM",64.98%
CN(CCS(=O)(=O)c1cc(Cl)ccc1Cl)CC(N)=O,Percent Effect,"30 µM, 30.03 µM",-15.71%
CC(=O)NC[C@]1(O)CCN(C(=O)c2ccc3c(c2)OCO3)C[C@H]1O,Percent Effect,"30.3 µM, […]",-26.03%
c1cc2cc[nH]c2c(CC2CN(Cc3cscn3)C2)n1,Percent Effect,"30.3 µM, […]",-15.51%
Cc1cnc(N2CCOCC3(CCN(c4ccccn4)C3)C2)nc1.O=C(O)C(F)(F)F.O=C(O)C(F)(F)F (configuration not stated),Percent Effect,"30 µM, 30.03 µM",-35.16%
CC(=O)NCC(=O)N1CCC2(CC1)C(=O)N(CC1CC1)c1ccccc12,Percent Effect,"30.3 µM, […]",-5.541%
CN(C)C1CCCN(C(=O)c2cccc(-c3ncc[nH]3)c2)CC1 (configuration not stated),Percent Effect,"30 µM, 30.03 µM",-3.463%
CN(C)[C@H]1CCCCN(C(=O)c2cccc(N3CCS(=O)(=O)CC3)c2)C1,Percent Effect,"30 µM, 30.03 µM",11.69%
CN(C)[C@H]1CCCCN(C(=O)c2cccc(-c3cccc(F)c3)c2)C1,Percent Effect,"30 µM, 30.03 µM",59.87%
COCc1nc2cc(NCc3ccncc3)ccc2o1,Percent Effect,"30 µM, 30.03 µM",16.85%
COCc1nc2cc(NCc3ccc(C)o3)ccc2o1,Percent Effect,"30 µM, 30.03 µM",13.96%
CCC(C)CNc1ccc2oc(COC)nc2c1 (configuration not stated),Percent Effect,"30 µM, 30.03 µM",94.42%
Cc1cccc(C(=O)N2CCN(CCC(C)C)CC2)n1,Percent Effect,"30.3 µM, […]",-20.29%
CCCN1Cc2nc(N3CCCC3)ncc2C1=O,Percent Effect,"30 µM, 30.03 µM",35.2%
FC(F)c1nnc2ccc(N3CCC4(CCOC4)C3)nn12 (configuration not stated),Percent Effect,"30 µM, 30.03 µM",-51.53%
Cc1nnc2ccc(N3CCC4(CCOC4)C3)nn12 (configuration not stated),Percent Effect,"30 µM, 30.03 µM",-17.43%
c1ccc(-c2nnc3ccc(N4CCC5(CCOC5)C4)nn23)cc1 (configuration not stated),Percent Effect,"30 µM, 30.03 µM",81.34%
c1cc(-c2n[nH]cc2-c2ccnc(N3CCCCCC3)n2)ccn1,Percent Effect,"30.3 µM, […]",36.75%
CC(=O)N1CCN(C(=O)c2sc(-c3ccccc3F)nc2C)CC1,Percent Effect,"30 µM, 30.03 µM",-46.44%
CCOC(=O)N1CCN(C(=O)c2sc(-c3ccccc3F)nc2C)CC1,Percent Effect,"30 µM, 30.03 µM",51.23%
Cc1nc(-c2ccccc2F)sc1C(=O)N1CCN(C)CC1,Percent Effect,"30 µM, 30.03 µM",37.21%
CC(=O)N1CCO[C@H]2[C@H](OCCCn3cccn3)CC[C@@H]21.O=C(O)C(F)(F)F,Percent Effect,"30.3 µM, […]",-5.128%
COc1cccc(CN(Cc2ccco2)Cc2cnc(C)n2C)c1.O=C(O)CC(O)(CC(=O)O)C(=O)O,Percent Effect,"30.3 µM, […]",15.04%
CN1C[C@@H](C(=O)N(C)C)[C@@]2(CCc3ccccc3C(=O)N2)C1.Cl,Percent Effect,"30.3 µM, […]",-15.68%
CNc1nc(C)c(C(=O)N2CCCCC2CN2CCCCCC2)s1 (configuration not stated),Percent Effect,"30 µM, 30.03 µM",17.59%
O=C(O)C(F)(F)F.O=C(O)C(F)(F)F.O=C(c1n[nH]c2c1CN(C1CCOC1)CC2)N1CCOCC1 (configuration not stated),Percent Effect,"30.3 µM, […]",0.9809%
CN(C)CCN1C(=O)CCC12CCN(C(=O)c1cccnc1)CC2.O=C(O)C(F)(F)F.O=C(O)C(F)(F)F,Percent Effect,"30.3 µM, […]",75.6%
CN(C)CCN1C(=O)CCCC12CCCN(C(=O)c1ccncc1)C2.O=C(O)C(F)(F)F.O=C(O)C(F)(F)F (configuration not stated),Percent Effect,"30.3 µM, […]",-7.261%
CN(C)CCN1C(=O)CCC12CCCN(C(=O)c1cccnc1)CC2.O=C(O)C(F)(F)F.O=C(O)C(F)(F)F (configuration not stated),Percent Effect,"30.3 µM, […]",-25.41%
O=C(O)C(F)(F)F.c1coc(CN2CCO[C@H]3[C@H](OCC4CCCC4)CC[C@@H]32)c1,Percent Effect,"30.3 µM, […]",1.448%
Cc1csc(N2CCN(CC(=O)N3CCNC3=O)CC2C)n1 (configuration not stated),Percent Effect,10 µM,-102.2%
CC(C)NC(=O)c1ccc2c(c1)nc1n2CCN(c2ccccc2)C1,Percent Effect,"30 µM, 30.03 µM",50.34%
CC(C)NC(=O)c1ccc2c(c1)nc1n2CCN(Cc2ccco2)C1,Percent Effect,"30 µM, 30.03 µM",-8.027%
CC(C)NC(=O)c1ccc2c(c1)nc1n2CCN(C(C)C)C1,Percent Effect,"30 µM, 30.03 µM",-14.37%
O=C(CC1CCCC1)N1CCn2cc(Cn3cccn3)nc2C1.O=C(O)C(F)(F)F,Percent Effect,"30.3 µM, […]",-840.1%
Cc1cnc2c(c1NCc1ccc3c(c1)OCO3)c(=O)n(C)c(=O)n2C,Percent Effect,"30 µM, 30.03 µM",-27.04%
Cc1noc([C@]23COC[C@H]2CN(C(=O)CN(C)C)C3)n1.O=C(O)C(F)(F)F,Percent Effect,"30.3 µM, […]",106.1%
CCOc1cc2c(cc1CNC(Cc1cccs1)c1nccs1)OCO2.Cl (configuration not stated),Percent Effect,"30.3 µM, […]",-21.18%
Cc1cnn(CCC(=O)N2CCN(C(=O)C3CC3)[C@@H]3CS(=O)(=O)C[C@@H]32)c1,Percent Effect,"30 µM, 30.03 µM",64.13%
CC(C)Oc1cc(N2CC[C@H](CO)[C@@H](O)C2)nc(N)n1,Percent Effect,"30 µM, 30.03 µM",-21.24%
CCNC(=O)[C@@H]1C[C@H](N)CN1Cc1ccc(Sc2ccc(C)cc2)o1,Percent Effect,"30.3 µM, […]",18.4%
Cc1cc(C)c(CNC(=O)NCc2ccc(F)cc2)c(=O)[nH]1,Percent Effect,"30.3 µM, […]",-10.32%
CC(=O)N1CCN(Cc2ccco2)CC2(CC(=O)N(C)C2)C1.O=C(O)C(F)(F)F (configuration not stated),Percent Effect,"30.3 µM, […]",-65.74%
CCCN(C(=O)c1ccncc1)c1nc2c(s1)CCc1c-2cnn1C,Percent Effect,"30.3 µM, […]",55.53%
